Reference: the supplement of paper PMC8728848
This excerpt belongs to a sample that is enriched for the strongest signals.

Legend:
Experiment in all cases: glycan array binding signal (z-score within array); higher = stronger binding
Settings in all cases: glycan notation: IUPAC condensed, linker removed; mutation: R82H, R255H
[1] = target: Fuc(a1-2)Gal(b1-3)GlcNAc(b1-3)[Gal(b1-4)GlcNAc(b1-6)]Gal(b1-4)Glc
How it was run: (§1)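 Glycan array binding is given as a within-array Z-score, which can be read as non-binding when negative. The arrays, 3228 of them, came from the Consortium for Functional Glycomics database and were retained only where the protein sequence was available. Z-scores were averaged across arrays of the same protein sequence at different concentrations or buffers and across linkers.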

[2] = target: Fuc(a1-2)Gal(b1-3)[Fuc(a1-4)]GlcNAc(b1-2)Man(a1-3)[Fuc(a1-2)Gal(b1-3)[Fuc(a1-4)]GlcNAc(b1-2)Man(a1-3)]Man(b1-4)GlcNAc(b1-4)GlcNAc
How it was run: as §1

[3] = target: Fuc(a1-2)[Gal(a1-3)]Gal(b1-3)GlcNAc(b1-2)Man(a1-3)[Fuc(a1-2)[Gal(a1-3)]Gal(b1-3)GlcNAc(b1-2)Man(a1-6)]Man(b1-4)GlcNAc(b1-4)GlcNAc
How it was run: as §1

[4] = target: Fuc(a1-2)[Gal(a1-3)]Gal(b1-4)GlcNAc(b1-6)GalNAc
How it was run: as §1

[5] = target: Fuc(a1-2)[GalNAc(a1-3)]Gal
How it was run: as §1

[6] = target: Fuc(a1-2)[GalNAc(a1-3)]Gal(b1-3)GalNAc(b1-3)Gal(a1-4)Gal(b1-4)Glc
How it was run: as §1

[7] = target: Fuc(a1-2)[GalNAc(a1-3)]Gal(b1-3)GlcNAc(b1-2)Man(a1-3)[Fuc(a1-2)[GalNAc(a1-3)]Gal(b1-3)GlcNAc(b1-2)Man(a1-6)]Man(b1-4)GlcNAc(b1-4)GlcNAc
How it was run: as §1

[8] = target: Fuc(a1-2)[GalNAc(a1-3)]Gal(b1-4)GlcNAc(b1-2)Man(a1-3)[Fuc(a1-2)[GalNAc(a1-3)]Gal(b1-4)GlcNAc(b1-2)Man(a1-6)]Man(b1-4)GlcNAc(b1-4)GlcNAc
How it was run: as §1

[9] = target: Fuc(a1-2)[GalNAc(a1-3)]Gal(b1-4)GlcNAc(b1-3)Gal(b1-4)GlcNAc
How it was run: as §1

[10] = target: Fuc(a1-2)[GalNAc(a1-3)]Gal(b1-4)GlcNAc(b1-3)[Fuc(a1-2)[GalNAc(a1-3)]Gal(b1-4)GlcNAc(b1-6)]GalNAc
How it was run: as §1

[11] = target: Fuc(a1-3)[Gal(b1-4)]GlcNAc(b1-6)GalNAc
How it was run: as §1

[12] = target: Fuc(a1-3)[Gal3S(b1-4)]Glc
How it was run: as §1

[13] = target: Fuc(a1-4)GlcNAc
How it was run: as §1

[14] = target: Gal(a1-3)Gal(b1-3)GlcNAc(b1-2)Man
How it was run: as §1

[15] = target: Gal(a1-3)[Gal(a1-4)]Gal(b1-4)GlcNAc
How it was run: as §1

[16] = target: Gal(a1-4)Gal(b1-4)Glc
How it was run: as §1

[17] = target: Gal(b1-2)Gal
How it was run: as §1

[18] = target: Gal(b1-3)GalNAc
How it was run: as §1

[19] = target: Gal(b1-3)GalNAc(b1-3)Gal(a1-4)Gal(b1-4)Glc
How it was run: as §1

[20] = target: Gal(b1-3)GalNAc(b1-4)Gal(b1-4)Glc
How it was run: as §1

[21] = target: Gal(b1-3)GlcNAc(a1-3)Gal(b1-4)GlcNAc
How it was run: as §1

[22] = target: Gal(b1-3)GlcNAc(b1-3)Gal(b1-4)Glc
How it was run: as §1

[23] = target: Gal(b1-3)GlcNAc(b1-6)GalNAc
How it was run: as §1

[24] = target: Gal(b1-3)[Fuc(a1-4)]GlcNAc(b1-6)GalNAc
How it was run: as §1

[25] = target: Gal(b1-4)GlcNAc(b1-2)Man
How it was run: as §1

[26] = target: Gal(b1-4)GlcNAc(b1-3)Gal(b1-4)GlcNAc(b1-2)Man(a1-3)[Gal(b1-4)GlcNAc(b1-3)Gal(b1-4)GlcNAc(b1-2)Man(a1-6)]Man(b1-4)GlcNAc(b1-4)GlcNAc
How it was run: as §1

[27] = target: Gal(b1-4)GlcNAc(b1-3)Gal(b1-4)GlcNAc(b1-3)Gal(b1-4)GlcNAc(b1-3)Gal(b1-4)GlcNAc(b1-3)Gal(b1-4)GlcNAc(b1-2)[Gal(b1-4)GlcNAc(b1-3)Gal(b1-4)GlcNAc(b1-3)Gal(b1-4)GlcNAc(b1-3)Gal(b1-4)GlcNAc(b1-3)Gal(b1-4)GlcNAc(b1-6)]Man(a1-6)[Gal(b1-4)GlcNAc(b1-3)Gal(b1-4)GlcNAc(b1-3)Gal(b1-4)GlcNAc(b1-3)Gal(b1-4)GlcNAc(b1-3)Gal(b1-4)GlcNAc(b1-2)Man(a1-3)]Man(b1-4)GlcNAc(b1-4)[Fuc(a1-6)]GlcNAc
How it was run: as §1

[28] = target: Gal(b1-4)GlcNAc(b1-3)Gal(b1-4)GlcNAc(b1-3)Gal(b1-4)GlcNAc(b1-3)Gal(b1-4)GlcNAc(b1-3)Gal(b1-4)GlcNAc(b1-3)Gal(b1-4)GlcNAc(b1-2)Man(a1-3)[Gal(b1-4)GlcNAc(b1-3)Gal(b1-4)GlcNAc(b1-3)Gal(b1-4)GlcNAc(b1-3)Gal(b1-4)GlcNAc(b1-3)Gal(b1-4)GlcNAc(b1-3)Gal(b1-4)GlcNAc(b1-2)Man(a1-6)]Man(b1-4)GlcNAc(b1-4)GlcNAc
How it was run: as §1

B1: Gal 8 (Mus musculus), Q9JL15 (protein)
chain: MGGSHHHHHHGMASMLSLNNLQNIIYNPIIPYVGTITEQLKPGSLIVIRGHVPKDSERFQVDFQLGNSLKPRADVAFHFNPHFKRSSCIVCNTLTQEKWGWEEITYDMPFRKEKSFEIVFMVLKNKFQVAVNGRHVLLYAHRISPEQIDTVGIYGKVNIHSIGFRFSSASALPHTLGDLQSMETSALGLTQINRENIQKPGKLQLSLPFEARLNASMGPGRTVVIKGEVNTNARSFNVDLVAGKTRDIALHLNPHLNVKAFVRNSFLQDAWGEEERNITCFPFSSGMYFEMIIYCDVREFKVAINGVHSLEYKHRFKDLSSIDTLSVDGDIRLLDVRSW
[1]
  glycan array binding signal (z-score): 1.15
[2]
  glycan array binding signal (z-score): -0.083
[3]
  glycan array binding signal (z-score): 4.77
[4]
  glycan array binding signal (z-score): -0.168
[5]
  glycan array binding signal (z-score): -0.248
[6]
  glycan array binding signal (z-score): -0.253
[7]
  glycan array binding signal (z-score): 7.3
[8]
  glycan array binding signal (z-score): 6.58
[9]
  glycan array binding signal (z-score): -0.08
[10]
  glycan array binding signal (z-score): 0.117
[11]
  glycan array binding signal (z-score): -0.212
[12]
  glycan array binding signal (z-score): -0.192
[13]
  glycan array binding signal (z-score): 0.01
[14]
  glycan array binding signal (z-score): -0.263
[15]
  glycan array binding signal (z-score): -0.236
[16]
  glycan array binding signal (z-score): -0.18
[17]
  glycan array binding signal (z-score): -0.193
[18]
  glycan array binding signal (z-score): -0.251
[19]
  glycan array binding signal (z-score): -0.235
[20]
  glycan array binding signal (z-score): -0.226
[21]
  glycan array binding signal (z-score): -0.269
[22]
  glycan array binding signal (z-score): -0.263
[23]
  glycan array binding signal (z-score): -0.274
[24]
  glycan array binding signal (z-score): -0.243
[25]
  glycan array binding signal (z-score): -0.197
[26]
  glycan array binding signal (z-score): 0.454
[27]
  glycan array binding signal (z-score): 6
[28]
  glycan array binding signal (z-score): 7.05
